Marburg entry inh: qHTS for inhibitors of binding or entry into cells for Marburg Virus; Marburg virus pseudotyped entry inhibition, cell reporter; Potency, µM (titrated, usually from 37.8 µM), without a hit: at the top dose activity change, negative = inhibition, usual class: inhibitors; 1.8% of 300,000 active; calls by dose curve; tested in HEK293 cells; note: potency is the fitted concentration of half-maximal effect; % is set by controls: 0 for no effect and ±100 for the full control effect
Lassa entry inh: qHTS for Inhibitors of binding or entry into cells for Lassa Virus. 1.2% of 300,000 active. Lassa virus pseudotype entry inhibition, cell reporter. Potency, µM (top dose mostly 37.9 µM), without a hit: at the highest dose activity change, negative = inhibition, hits mostly inhibitors; calls by dose curve; tested in HEK293 cells; note: potency is the fitted concentration of half-maximal effect; % is set by controls: 0 for no effect and ±100 for the full control effect; nearly all actives have a fitted effect of over 50% in size
Shiga toxin inh: A qHTS for Small Molecule Inhibitors of Shiga Toxin. Vero cells, Shiga toxin protein synthesis inhibition reporter. inhibition, % at 38.7 µM. 9.2% of 290,000 active. AID 2315, 2010; in the data active = inhibition mostly above about 28%, no sharp cut-off; inactive = mostly below about 43%; note: 0% is about no effect
AMA1 RON2 block: qHTS for Inhibitors of AMA1-RON; Towards Development of Antimalarial Drug Lead: Primary Screen. Plasmodium falciparum AMA1 (3D7) - RON2 peptide interaction. AlphaScreen AMA1-biotinylated RON2 peptide binding. Potency, µM (series often up to 58.2 µM), inactives show top-dose activity change, negative = inhibition, most hits filed as inhibitors. 0.2% of 360,000 active. AID 720542, 2013; active = well fitted inhibition curve with a large enough effect; inconclusive = small, poorly fitted or top-dose-only effect; inactive = no such curve, though single readings can be large or run the other way;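 note: potency is the fitted concentration of half-maximal effect; 0% = vehicle wells and -100% = peptide control; nearly all actives have a fitted effect of over 45% in size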
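AMA1 (3D7) with his tag at 25 nM final met compounds first, then biotinylated RON2 peptide at 25 nM; detection used donor plus acceptor beads, 10 µg/mL apiece, read by AlphaScreen after 30 min at room temperature.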
CHX counter: Cycloheximide Counterscreen for Small Molecule Inhibitors of Shiga Toxin | cell reporter, cycloheximide protein synthesis inhibition counterscreen | max response, % | AID 2314, 2010 | 12% of 300,000 active; in the data active = max response mostly above about 13%, no sharp cut-off; inactive = mostly below about 14%; note: read at 38.3 µM for the half of the compounds with a filed dose; 0% is about no effect
The depositor's hits bear a star; i = inactive; ? = inconclusive; · = not tested or not shown; [ ] = dose if it differs, or a comment. Many of the other results were omitted from the sample, so hits are more common in it than they were.

SMILES	Marburg entry inh	Lassa entry inh	Shiga toxin inh	AMA1 RON2 block	CHX counter
C=C(C)C(=O)Oc1ccc(N2C(=O)CCC2=O)cc1	·	·	18	-1%	17*
S=C(NCCc1ccccc1)N1CCOCC1	0%	26%	75*	-10%	40*
Cc1cc(Cl)c2oc(C(=O)N(C)CC3CCOCC3)c(C)c2c1	·	·	71*	19%	38*
Cc1ccc(-c2ccc(CO)o2)cc1N	-13%[46.1 µM]	-25%	55*	-6%	25*
O=C(COc1ccccc1Cl)Nc1nc(-c2cccs2)cs1	-3%	-7%	3	-15%	13
COc1cccc(/C=N/Nc2ncnc3c2ncn3Cc2ccccc2)c1O	?	7.3µM*	-5	23%	-2
NC(=O)c1ccc(NC(=O)C#Cc2ccccc2)cc1	4.5µM*	2.2µM*	56*	0%	35*
NCC#Cc1ccccc1	5%	·	·	·	·
COc1cccc(CN2C(=O)C(C)N(C(=O)c3ccccc3)c3ccccc32)c1 (stereo not given)	10µM*	?	5	-2%	0
CC(=O)c1cccc(NC(=O)c2ccccc2-c2ccccc2C(=O)O)c1	·	·	-16	-3%	-5
CN(C)C(=S)SCC(=O)Nc1ccc(Cl)cc1Cl	-1%	11%	110*	10%	24*
COc1ccc(NC(=O)CN2C(=O)S/C(=C/c3cccn3-c3ccc(C(=O)O)cc3)C2=O)cc1	·	·	4	·	12
CSc1cccc(NC(=O)CCC(=O)O)c1	2%	?	12	-2%	7
COC(=O)c1cccc(NC(=O)/C=C/c2ccc3c(c2)OCO3)c1	?	11µM*	21*	7%[11.6 µM]	43*
Cc1ccc(-c2csc(C3=C(O)CN(NC(=O)c4ccc([N+](=O)[O-])cc4)C3=N)n2)cc1	-14%[46.1 µM]	?	-1	0%	-2
CCCCCn1c(=N)c(S(=O)(=O)c2ccccc2)cc2c(=O)n3cccc(C)c3nc21	-26%[46.1 µM]	?	·	·	·
Oc1csc(Cc2nc(-c3ccc(Br)cc3)cs2)n1	13%[46.1 µM]	-6%	130*	-1%	38*
Cc1cc(-n2nnc3ccccc32)nc2ccccc12	9%	17%	11	-7%	15*
C/C(CC(=O)Nc1cc(Cl)ccc1Cl)=N\NC(=O)COc1cccc(C)c1	-14%	1%	16	76%	-4
CCOc1ccc(NC(=O)CC2C(=O)N(c3ccc(OC)cc3)C(=O)N2CCc2cccs2)cc1 (stereo not given)	?	7.3µM*	-6	7%	-7
O=S1(=O)N=C2CCCCCN2C(c2ccc(Br)cc2)N1 (stereo not given)	6%[46.1 µM]	9%[46.1 µM]	24	-10%	8
Cn1cccc1/C=C1\SC(=Nc2ccccc2)NC1=O	·	·	85*	-23%	44*
COC(=O)c1sc(NC(=O)CSc2nnnn2C)nc1C	?	?	121*	-4%	29*
Cc1ccc(OCc2cc(C(=O)N3CCC(C(O)C(C)C)CC3)no2)cc1C (stereo not given)	·	·	52*	-1%	24*
COc1ccccc1OCc1ccc(C(=O)c2ccccc2)cc1	?	8%[46.1 µM]	·	37%	23*
SMILES	Marburg entry inh	Lassa entry inh	Shiga toxin inh	AMA1 RON2 block	CHX counter
Cc1cc(C)n(C(C)CNS(=O)(=O)c2ccccc2)n1 (stereo not given)	4%[46.1 µM]	-13%[46.1 µM]	15	-17%	-4
CCN(CC1CCCO1)C(=O)CCc1nnc(Cc2ccc3c(c2)OCO3)o1 (stereo not given)	?	6%[46.1 µM]	-2	10%	1
COc1cccc(Cn2c(=O)cc(C)c3c(C)nn(-c4ccc(C)cc4)c32)c1	·	-7%[46.1 µM]	·	·	·
Cc1cc(NC(=O)CCC(=O)NNC(=O)c2ccc(C(C)(C)C)cc2)no1	?	3%	80*	32%	36*
COc1cccc(-c2ocnc2C(=O)Nc2ccc(N3CCOCC3)cc2N2CCOCC2)c1	2%[46.1 µM]	-21%[46.1 µM]	1	-9%	-3
C(=Cc1c[nH]c2ccccc12)c1nccc2ccccc12	?	?	·	16%	·
O=C(/C=C/c1ccccc1)c1ccc2ccccc2c1	?	?	·	49%	·
Cc1cc(N2CCN(c3ccc(F)cc3)CC2)nc2cc(O)ccc12	·	·	-2	?	-8
CCOC(=O)c1cn(-c2ccccc2)nc1-c1cccnc1	?	3%	50*	-6%	37*
C=CCOC(=O)N[C@H](/C(C(=O)OC)=C(\C)NCc1ccccc1)c1cccc(C(F)(F)F)c1	3%[14.2 µM]	·	·	·	·
COc1ccc(-c2noc(N3CCN(c4ccc(C)cc4)C(C)C3)n2)cc1OC (stereo not given)	·	25%[46.1 µM]	·	·	·
O=C(CN1C(=O)C2CCCCN2c2ccc(C(=O)N3CCCC3)cc21)NCc1cccc(Cl)c1 (stereo not given)	·	-16%[46.1 µM]	·	·	·
COC(=O)[C@@]12C[C@@H](CC(=O)NCC3CCCCC3)C(=O)N(Cc3ccc4c(c3)OCO4)C1=CCC(C)(C)C2	·	·	·	-13%	·
CC(=O)Nc1ccc(S(=O)(=O)NCC2CCC(C(=O)NCCCN(C)Cc3ccccc3)CC2)cc1 (stereo not given)	28%[46.1 µM]	?	-14	22%	3
Cc1c(C(=O)Nc2ccc(N3CCOCC3)cc2)oc2ccccc12	?	17%	97*	-13%	40*
Cc1c(/C=N/NC(=O)C2(O)c3ccccc3-c3ccccc32)cnn1C	-1%	-1%	8	2%	-2
NC(=O)c1ccccc1NS(=O)(=O)c1ccc(F)cc1	8%[46.1 µM]	-24%	-21	7%	1
CC(=O)Nc1nc(-c2ccc3c(c2)OCO3)cs1	·	·	61*	12%	53*
Fc1cccc(/C=N/Nc2cc(N3CCOCC3)ncn2)c1	?	?	25*	0%	23*
Cc1cccc(Nc2nc(-c3ccncc3)cs2)c1	·	·	143*	-21%	42*
COCCC(C(=O)Oc1c(C(C)(C)C)cc(C)cc1C(C)(C)C)c1ccccc1 (stereo not given)	·	·	·	2%	·
Cc1ccccc1C(=O)N1CCN(c2ccc(NC(=O)c3ccco3)cc2Cl)CC1	?	10µM*	-3	-9%	4
Cc1ccccc1CNC(=O)c1ccc2ccccc2n1	-10%[46.1 µM]	?	2	8%	-3
O=C(Nc1nc2cc3c(cc2s1)OCCO3)c1ccc([N+](=O)[O-])o1	14%[46.1 µM]	?	45*	-5%	48*
CC(OC(=O)c1cc(=O)[nH]c2ccccc12)C(=O)NC1CCCC1 (stereo not given)	11%	-6%	·	1%	·
SMILES	Marburg entry inh	Lassa entry inh	Shiga toxin inh	AMA1 RON2 block	CHX counter
COc1ccccc1OCCNC(=O)c1ccc2c(c1)CCC2	?	28%	65*	-1%	24*
O=C(Cc1cccs1)NCc1ccco1	5%	20%	10	-5%	-3
Cc1nc2ccc(S(=O)(=O)Nc3cccc(-c4nc5cccnc5s4)c3C)cc2s1	?	-13%	-13	-4%	-2
CCc1ccc(NC(=O)c2cnn(-c3c(C)cccc3C)c2C2CCNCC2)cc1	·	-2%[46.1 µM]	·	·	·
CCN(CC)S(=O)(=O)c1cc(NC(=O)C2Cc3ccccc3C(=O)O2)ccc1C (stereo not given)	·	·	56*	12%	27*
Cc1ccc(/C=N/NC(=O)NC23CC4CC(CC(C4)C2)C3)o1	-16%	-26%	150*	-3%	29*
CC(C)OC(=O)c1ccc(N)cc1	12%[14.2 µM]	-3%	25	6%	8
Cc1cc(C)n2c(Nc3ccccc3)c(-c3ccccc3)nc2n1	-11%[46.1 µM]	-10%[46.1 µM]	·	·	·

Screens deposited in PubChem by National Center for Advancing Translational Sciences (NCATS).
